“And” between values parts separate entries of the source, which are not always exact repeats. Identical values can stand only once. Screen size: about 220,000 compounds; about 16,000 (7.3%) were called active. Where a call stands in place of a potency, no number is given. Not shown: some 25% with an inconclusive outcome. The sample holds actives, similar compounds and a random draw of the others, so the mix is not that of the screen. Calls follow the shape of the dose curve; as a rule, active = well fitted inhibition curve with a large enough effect (not every such curve was filed as active); inconclusive = small, poorly fitted or top-dose-only effect, or another doubt; inactive = no such curve, though single readings can be large or run the other way. Some compounds were tested as several samples or in several runs, with calls that do not always agree.
Each molecule was assayed against Aldehyde dehydrogenase 1A1 (Homo sapiens) (UniProt P00352) (assay: qHTS Assay for Inhibitors of Aldehyde Dehydrogenase 1 (ALDH1A1)). Conditions: Purified ALDH1A1, NADH fluorescence, propionaldehyde substrate; series mostly up to 75.3 µM.
Potency is read from the fitted curve at half-maximal effect.

Aldehyde dehydrogenase 1A1 (Homo sapiens), sequence (P00352 whole entry, looked up): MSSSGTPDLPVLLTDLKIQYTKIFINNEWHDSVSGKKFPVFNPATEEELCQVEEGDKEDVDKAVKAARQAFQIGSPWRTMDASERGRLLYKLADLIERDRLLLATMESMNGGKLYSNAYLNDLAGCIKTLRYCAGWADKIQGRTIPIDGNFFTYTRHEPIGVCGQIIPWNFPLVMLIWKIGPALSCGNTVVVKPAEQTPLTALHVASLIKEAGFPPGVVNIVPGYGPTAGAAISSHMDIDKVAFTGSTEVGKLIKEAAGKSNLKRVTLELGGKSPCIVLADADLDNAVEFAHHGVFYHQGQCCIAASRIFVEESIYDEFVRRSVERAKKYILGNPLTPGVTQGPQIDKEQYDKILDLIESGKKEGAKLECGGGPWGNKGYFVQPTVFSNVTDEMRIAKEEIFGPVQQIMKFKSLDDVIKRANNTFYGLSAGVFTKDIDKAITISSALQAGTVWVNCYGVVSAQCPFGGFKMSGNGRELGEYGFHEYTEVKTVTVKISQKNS

| SMILES | Potency |
| --- | --- |
| COc1ccc(/C=C/NC(=O)c2ccc(OC)cc2)cc1 | 2.82 µM (active) |
| Cc1nc(NC(=O)CN(C)S(=O)(=O)c2ccc(Cl)cc2)sc1C | inactive |
| Cc1ccc(OC(=O)CCC(=O)Nc2ccc(Br)cc2)cc1 | inactive |
| Cc1ccc(C(=O)COC(=O)CCCC(=O)NC2CCCCC2)cc1[N+](=O)[O-] | inactive |
| O=C(c1ccc(F)cc1)C1CCN(Cc2cn[nH]c2-c2ccccc2)CC1 | inactive |
| C=C(C)COc1ccc(-c2nc(N)ncc2-c2ccccc2OC)c(O)c1 | inactive |
| O=c1cc(-c2ccccc2)nc(N2CCCCC2)[nH]1 | inactive |
| Cc1ccc(-n2ncc3c(=O)n(-c4ccc(C)c(C)c4)c(-c4ccco4)nc32)cc1 | 25.1 µM (active) |
| CCN(CC)C(=O)CSc1nc2ccccc2n1CC(=O)N1CCN(c2ccccc2OC)CC1 | inactive |
| COc1ccc(CCc2nnc(CCC(=O)NCc3cnn(-c4ccccc4C)c3)o2)cc1 | inactive |
| CCn1c2ccccc2c2cc(NC(=O)COC(=O)c3ccccc3Br)ccc21 | inactive |
| O=C(COc1ccc(S(=O)(=O)N2CCCCC2)cc1)NCc1ccccn1 | inactive |
| CC1CCN(c2nc3c(c(=O)[nH]c(=O)n3C)n2CCCc2ccccc2)CC1 | 31.6 µM (active) |
| C/C(=C\C(=O)c1ccc(Br)cc1)N1CCCCC1 | 25.1 µM (active) |
| CSc1ncccc1C(=O)N1CCCC(CCC(=O)NCc2ccccc2F)C1 (stereo unspecified) | inactive |
| Cc1noc(C)c1/C=N/Nc1ccc2ccccc2n1 | inactive |
| C/C=C1\C2C=C(C)CC1(N)c1ccc(=O)[nH]c1C2 (stereo unspecified) | inactive |
| COC(=O)CCNc1ccc2c(c1)OCCO2 | inactive |
| C[C@@H](C(=O)Nc1ccc2ccccc2c1)[C@@H]1C[C@@]1(C)[C@@H](NC(=O)c1cccnc1)c1ccccc1 | inactive and 22.4 µM (active) |
| O=C(O)Cc1ccc(NCc2ccccc2Cl)cc1 | inactive |
| O=C(O)c1ccc(/C=N/NC(=S)NCc2ccccc2)cc1 | inactive |
| Cc1cc(C)n(-c2nnc(N3CCN(c4ccccc4)CC3)nn2)n1 | inactive |
| CCOC(=O)c1c(NC(=S)NC(=O)/C=C/c2cccs2)sc(C)c1C | inactive |
| Cc1ccc(-c2nc3c(cnn3-c3ccccc3)c(=O)o2)cc1 | inactive |

| SMILES | Potency |
| --- | --- |
| COC(=O)C1=C(C)Nc2ncnn2C1c1ccco1 (stereo unspecified) | inactive |
| CCCC(=O)Nc1ccccc1N1CCN(C(=O)c2ccccc2)CC1 | inactive |
| CCCCCCCCC(=O)NCCOc1ccccc1 | inactive |
| C=CCn1c(SCC(=O)/C(C#N)=C(\C)N)nc2sc(C)c(C)c2c1=O | inactive |
| COc1ccccc1NC(=O)CCSc1nnc(-c2ccc(O)cc2)o1 | inactive |
| CC(C)=C1C2CCC1C1C(=O)N(NC(=O)c3ccco3)C(=O)C21 (stereo unspecified) | inactive |
| CNc1nnc(-c2ccco2)s1 | inactive |
| CCn1c(COc2ccccc2)nnc1SCC(=O)NCc1ccco1 | inactive |
| COc1ccccc1-c1nnc(SCC(=O)Nc2cc(C)on2)o1 | inactive |
| Cn1cnnc1SCc1nnc(-c2ccccc2Br)o1 | inactive |
| CC(=O)c1ccc(NC(=S)NC(=O)CC(C)C)cc1 | inactive |
| CCN(CC)N=Nc1cccc(NC(C)=O)c1 | inactive |
| COc1cccc(OC)c1C(=O)Nc1ccc(N2CCCCC2)cc1 | inactive |
| N#Cc1ccc(COC(=O)Cn2nnc(-c3ccccc3)n2)cc1 | inactive |
| C=CCNc1scc(-c2ccccc2)[n+]1CC=C | inactive |
| COC(=O)/C=C\C(=O)Nc1cccc([N+](=O)[O-])c1 | 0.178 µM (active) |
| CC1(C)CC(=O)C=C(N2CCOCC2)C1 | inactive |
| COc1ccc([N+](=O)[O-])cc1C1NN=C(c2cccc3ccccc23)S1 (stereo unspecified) | 10 µM (active) |
| CCOc1ccccc1/C=N/NC(=O)CNC(=O)COc1ccccc1 | inactive |
| c1ccc2c(C[n+]3csc4ccccc43)cccc2c1 | 10 µM (active) |
| O=C(CC1SCCNC1=O)Nc1ccc(Cl)c(Cl)c1 (stereo unspecified) | inactive |
| CSc1nc2nc(-c3cccc(C(F)(F)F)c3)ccn2n1 | inactive |
| C=C1c2cccc(OC)c2O[C@H](C(=O)OCC)[C@@H]1CCCCCC | inactive |
| N=C1C(c2nc3ccccc3s2)=C(O)CN1NC(=O)c1ccc([N+](=O)[O-])cc1 | 1.78 µM (active) |

| SMILES | Potency |
| --- | --- |
| COc1ccc(CCN=C2SCC(=O)N2Cc2ccccc2)cc1OC | inactive |
| Cc1ccc(C(=O)NCC(=O)O)s1 | inactive |
| COCCN(Cc1nc(-c2ccc(C(F)(F)F)cc2)no1)C(C)C | inactive |
| O=C(c1cccc([N+](=O)[O-])c1)N1CCN(C(=O)c2ccco2)CC1 | inactive |
| CC(=O)NCCC(=O)Nc1cc(S(=O)(=O)N2CCOCC2)ccc1N1CCOCC1 | inactive |
| COc1ccc(/C=N/NC(=O)c2ccccc2)cc1OS(=O)(=O)c1ccccc1 | 14.1 µM (active) |
| Cc1nn2cc(-c3ccc(Cl)cc3)cnc2c1Br | inactive |
| C=CCn1cnc2scc(-c3ccccc3)c2c1=O | inactive |
| COC(=O)c1cc(NC(=O)c2cccnc2)ccc1N1CCOCC1 | inactive |
| O=C(CSC(=S)N1CCCCC1)c1c(F)cccc1F | 12.6 µM (active) |
| Cc1noc(C)c1CCC(=O)O | inactive |
| Cc1cc(C)n(-c2nc(C(F)(F)F)nc3ccccc23)n1 | inactive |
| CS(=O)(=O)N(Cc1ccccc1Cl)c1ccc(C(=O)NCc2cccnc2)cc1 | inactive |
| Cc1ccc(NC(=O)Cn2c(=O)n(CCC(=O)NC3CCN(Cc4ccccc4)CC3)c(=O)c3ccccc32)cc1 | inactive |
| CC(Nc1ccccc1)c1cccnc1 (stereo unspecified) | inactive |
| COc1ccc2c(c1)O[C@@H](c1ccc3c(c1)OCO3)[C@H](OC(=O)NCc1ccco1)C2=O | inactive |
| CCCNS(=O)(=O)c1ccc2c(c1)CCCN2C(C)=O | 22.4 µM (active) |
| CCCCOc1ccc(C(=O)NCc2ccncc2)cc1 | inactive |
| CC1CCN(C(=S)c2ccc(-c3ccc(Cl)cc3Cl)o2)CC1 | 28.2 µM (active) |
| O=C(Nc1cccc(C(F)(F)F)c1)c1ccc(N2CCNCC2)c([N+](=O)[O-])c1 | inactive |
| Cc1nc2cnc(Nc3ccccc3)nc2n(Cc2ccc(F)cc2)c1=O | inactive |
| Cc1ccc(CNC(=O)CCCNC(=O)c2ccc(Cl)cc2)n1C | 28.2 µM (active) |
| CCCCN(CC)CCNC(=O)CCNC(=O)Cn1ccc2ccccc2c1=O | inactive |
